Hits are enriched below; roughly 10% of the tested compounds scored in any of these assays.
HP1b chromo inh: HP1-beta chromodomain-methylated histone interaction inhibition | Potency, µM (series often up to 114 µM), hits mostly inhibitors | AID 540317 | AlphaScreen HP1-beta / biotin-H3K9me3 peptide binding | hit rate 0.56% among 390,000 | P83916; also: nearly all actives have a fitted effect of over 70% in size
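AlphaScreen: HP1-beta (50 nM) preformed 30 min with biotin-H3(1-18)K9me3 peptide (50 nM) in PBS pH 7.4, 0.01% Tween-20. Compound added for 30 min at RT, then streptavidin donor/nickel chelate acceptor beads (10 ug/mL) for 30 min.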
JMJD2A Tudor: blocks the human JMJD2A Tudor domain; AlphaScreen JMJD2A-Tudor / H3K4me3 peptide binding; Potency, µM (series often up to 114 µM), hits mostly inhibitors; hit rate 4.4% among 390,000; AID 504339; also: nearly all actives have a fitted effect of over 50% in size
Target sequence (O75164 whole entry, looked up, the tested form may be a part): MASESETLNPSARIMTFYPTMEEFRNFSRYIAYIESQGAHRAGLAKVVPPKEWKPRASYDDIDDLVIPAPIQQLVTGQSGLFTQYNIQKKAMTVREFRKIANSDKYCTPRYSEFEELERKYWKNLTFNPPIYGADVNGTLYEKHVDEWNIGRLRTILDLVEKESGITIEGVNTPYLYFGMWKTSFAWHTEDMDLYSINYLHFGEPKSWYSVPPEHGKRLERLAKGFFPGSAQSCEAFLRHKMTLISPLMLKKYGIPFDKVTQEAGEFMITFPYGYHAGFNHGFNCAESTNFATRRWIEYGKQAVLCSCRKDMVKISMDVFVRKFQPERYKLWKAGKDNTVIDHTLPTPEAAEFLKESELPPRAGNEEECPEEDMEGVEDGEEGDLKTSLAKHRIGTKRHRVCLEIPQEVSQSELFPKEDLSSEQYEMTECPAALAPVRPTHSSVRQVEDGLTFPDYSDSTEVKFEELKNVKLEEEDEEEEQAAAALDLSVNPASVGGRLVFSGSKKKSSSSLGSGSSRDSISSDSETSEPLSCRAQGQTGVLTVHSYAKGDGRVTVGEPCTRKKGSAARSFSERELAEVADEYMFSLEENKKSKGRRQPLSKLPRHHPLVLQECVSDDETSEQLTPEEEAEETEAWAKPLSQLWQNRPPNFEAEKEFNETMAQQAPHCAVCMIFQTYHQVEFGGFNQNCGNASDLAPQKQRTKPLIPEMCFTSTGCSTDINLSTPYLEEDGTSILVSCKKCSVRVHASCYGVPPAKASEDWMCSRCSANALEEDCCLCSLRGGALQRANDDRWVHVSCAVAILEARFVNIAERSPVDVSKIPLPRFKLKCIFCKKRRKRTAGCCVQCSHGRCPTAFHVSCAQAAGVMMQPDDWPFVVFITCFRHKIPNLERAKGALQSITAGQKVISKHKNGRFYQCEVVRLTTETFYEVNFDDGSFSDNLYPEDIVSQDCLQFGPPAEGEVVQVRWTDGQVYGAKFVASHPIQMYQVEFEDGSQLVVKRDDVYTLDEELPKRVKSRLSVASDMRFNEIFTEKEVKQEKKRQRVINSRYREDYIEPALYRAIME
G9a block: G9a (human) methyltransferase inhibition; Q96KQ7; G9a H3K9 monomethylation, AlphaScreen, 2 h; Potency, µM (titrated, usually from 102 µM), most hits filed as inhibitors; hit rate 8.8% among 350,000; AID 504332; also: nearly all actives have a fitted effect of over 75% in size
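AlphaScreen detection with an anti-monomethyl H3K9 antibody quantified product after a 2 h room-temperature reaction containing 500 nM biotinylated H3K9 peptide, 20 µM SAM and 20 nM enzyme, which had been preincubated 15 min with compound.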
BAZ2B inh: blocks human BAZ2B. Potency, µM (series often up to 114 µM), hits mostly inhibitors. AlphaScreen BAZ2B-H3K14Ac peptide displacement. AID 504333. hit rate 4.4% among 360,000; also: nearly all actives have a fitted effect of over 60% in size
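AlphaScreen luminescence quantifies BAZ2B engagement of H3K14Ac peptide; the protein and biotinylated peptide are both at 50 nM final, buffer PBS pH 7.4 with 0.01% Tween-20, all steps at room temperature.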
L3MBTL1 block: L3MBTL1 (human) inhibition; Potency, µM (titrated, usually from 57.1 µM), hits mostly inhibitors; AlphaScreen L3MBTL1–H3K9me1 peptide binding; hit rate 0.66% among 230,000; AID 485360; also: nearly all actives have a fitted effect of over 60% in size
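Displacement of a biotinylated histone H3(1-15) peptide monomethylated at Lys9 (75 nM) from L3MBTL1 (50 nM) was measured by AlphaScreen after a 30 min room-temperature compound incubation; cefsulodin titration served as intraplate control.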
GLS inhibitor: glutaminase GLS (human) inhibition | O94925 | GLS enzymatic activity, qHTS titration | Potency, µM (titrated, usually from 45.5 µM), actives largely listed as inhibitors | hit rate 0.21% among 410,000
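Human kidney-isoform GLS in 45 mM KH2PO4 pH 8.2, 0.02% Tween-20, with compound, started with 1mM L-Glutamine (added stock). Glutamate oxidase/HRP/Amplex red coupled fluorescence read at start and after 30 min at RT.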
Of the large screens only hits and unclear results are named; the others gave an inactive call. Calls follow the shape of the dose curve; as a rule, active = well fitted curve in the direction sought with a large enough effect; inconclusive = small, poorly fitted or top-dose-only effect, or another doubt; inactive = no such curve, though single readings can be large; an effect the other way counts as inactive or inconclusive.

Cc1cc(Cl)ccc1NC(=O)C1CCN(c2nnc(-n3c(C)ccc3C)s2)CC1	none (no result: L3MBTL1 block)
O=C(O)c1cc(F)c(S(=O)(=O)N2CCN(S(=O)(=O)c3ccc4c(c3)OCCO4)CC2)cc1F	none (no result: HP1b chromo inh, G9a block, BAZ2B inh, L3MBTL1 block, GLS inhibitor)
Cc1oc2ncn(CC(C)C)c(=O)c2c1C(=O)N1CCN(c2cccc(C(F)(F)F)c2)CC1	none (no result: L3MBTL1 block)
O=c1c2ccccc2sn1-c1cc(S(=O)(=O)N2CCOCC2)ccc1N1CCCC1	JMJD2A Tudor 22µM, G9a block inconclusive, BAZ2B inh 14µM, GLS inhibitor inconclusive (no result: L3MBTL1 block)
CSC1=NC(C)(C)C=C(/C=C/c2c(Cl)cccc2Cl)N1	G9a block 40µM
CN1C(=O)/C(=C\C=C2/CCCN2C)N(C)C1=S	G9a block 18µM (no result: L3MBTL1 block)
CN1CCN(Cc2nc3ccccc3c(=O)n2Cc2nc(-c3cccc([N+](=O)[O-])c3)cs2)CC1	HP1b chromo inh inconclusive, JMJD2A Tudor inconclusive, G9a block 25µM, BAZ2B inh 40µM (no result: L3MBTL1 block)
O=C(c1ccc2c(c1)OCCO2)N(Cc1cccnc1)c1nc2c(F)cc(F)cc2s1	none (no result: L3MBTL1 block)
CSc1ccc(CN2CCN(Cc3ccc([N+](=O)[O-])cc3)CC2)cc1	HP1b chromo inh inconclusive, JMJD2A Tudor inconclusive, G9a block 32µM, BAZ2B inh 28µM
CCN(CC)c1ccc(C2C(C(=O)OCCOC(C)C)=C(C)NC3=C2C(=O)CCC3)cc1 (stereo unspecified)	JMJD2A Tudor inconclusive, G9a block 10µM, BAZ2B inh 50µM
CC(=O)c1c(C)[nH]c(-c2ccccc2)nc1=S	G9a block 3.55µM
CC(C)OCCCn1c(=S)[nH]c2ncccc2c1=O	JMJD2A Tudor inconclusive, G9a block 50µM
CCc1nn(CC(=O)NCCCN2CCc3ccccc3C2)c(=O)c2cc3sccc3n12	G9a block 45µM, L3MBTL1 block inconclusive
N#Cc1ccccc1NC(=O)C(=O)NCC(c1ccc2c(c1)OCO2)N1CCOCC1 (stereo unspecified)	none (no result: L3MBTL1 block)
O=c1nc2ccccc2c2n1CC(CN1CCN(c3ccccc3)CC1)N2 (stereo unspecified)	none (no result: HP1b chromo inh, JMJD2A Tudor, BAZ2B inh, L3MBTL1 block, GLS inhibitor)
COc1ccc2oc(=N)c(C(=O)NCc3ccccc3)cc2c1	G9a block 35µM
CN(C)CCC(C(=O)c1ccccc1)c1ccccn1 (stereo unspecified)	none (no result: G9a block, BAZ2B inh, L3MBTL1 block)
O=C(c1ccc(NC(=S)NCc2ccco2)cc1)N1CCCCC1	G9a block 50µM
Cc1cc2cc(C(c3nnnn3Cc3ccccc3)N3CCc4ccccc43)c(=O)[nH]c2cc1C (stereo unspecified)	JMJD2A Tudor inconclusive, G9a block inconclusive, BAZ2B inh inconclusive (no result: L3MBTL1 block)
COC(=O)c1sc(-c2ccc(C(C)(C)C)cc2)cc1NC(=O)c1ccccc1C(=O)O	BAZ2B inh 79µM (no result: L3MBTL1 block)
CCOc1ccc(N2C(=O)CC(Sc3ccccc3C(=O)O)C2=O)c([N+](=O)[O-])c1 (stereo unspecified)	JMJD2A Tudor inconclusive, G9a block 1.4µM, BAZ2B inh 63µM
Cc1ccc2nc(Nc3cccc(C(F)(F)F)c3)c3nnnn3c2c1	none (no result: L3MBTL1 block)
Nn1cnnc1N/N=C/c1ccc(F)cc1	G9a block 45µM
CC1=C(C(=O)O)N2C(=O)C(NC(=O)C(N)c3ccc(O)cc3)C2SC1 (stereo unspecified)	none (no result: HP1b chromo inh, JMJD2A Tudor, BAZ2B inh, L3MBTL1 block, GLS inhibitor)
Cc1ccc(NS(=O)(=O)c2ccc3[nH]c(=O)[nH]c3c2)cc1C	none (no result: HP1b chromo inh, G9a block, BAZ2B inh, L3MBTL1 block, GLS inhibitor)
COc1ccccc1OCCCN1CCC(C(O)(c2ccccc2)c2ccccc2)CC1	none (no result: HP1b chromo inh, JMJD2A Tudor, G9a block, BAZ2B inh, L3MBTL1 block)
O=C(c1cnc(N2CCCCC2)c2ccccc12)N1CCN(c2ccc(F)cc2)CC1	JMJD2A Tudor inconclusive (no result: L3MBTL1 block)
CC(C)(C)c1ccc(C2C(C(=O)c3ccco3)=C(O)C(=O)N2CC2CCCO2)cc1 (stereo unspecified)	none (no result: L3MBTL1 block)
CC(=O)c1cc(-c2ccccc2)n(CCC(=O)NCc2cccs2)c1C	BAZ2B inh 50µM
Cn1cccc1/C=N/NC(=O)c1ccco1	G9a block inconclusive (no result: L3MBTL1 block)
COc1ccc2[nH]c(=O)c(C(c3nnnn3CC3CCCO3)N3CCc4ccccc4C3)cc2c1 (stereo unspecified)	G9a block inconclusive
